The results in this text go back to PubChem BioAssay (NCI).

This is part of a sample that, as a whole, favours compounds with a hit. Of some 83,000 tested, about 20% had one in any assay.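 Interpretation: 100, growth as untreated; towards 0, rising growth inhibition; 0, no net growth; 0 to -100, cell death. Compounds scoring below 10 were considered active.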 Activity calls are given as the source filed them.

The test system of the test is HL-60(TB) leukemia. In words: NCI-60 one-dose screen, 48 h (100 = growth as untreated, 0 = no growth, -100 = all killed). The note with it: 10 µM unless noted.
On to `O=[N+]([O-])c1cccc(N=Cc2ccccc2)c1`, for which the growth was 106% (inactive). Under `CC1=C([Se]CC(OC(=O)[C@@H](CSSC(C)(C)C)NC(=O)C(C)(C)C)C(=O)NCCCCCC(=O)OCc2ccccc2)C(=O)c2ccccc2C1=O` (stereo not given in full) stands -24.4% (active); under `Oc1ccc(CN2CCC(N3CCOCC3)CC2)c2cccnc12`, 34.4% (inactive).

On to `COC1=CC(c2ccc[nH]2)=N/C1=C\c1[nH]c(C)c(CC(=O)NCc2ccccc2)c1C`, for which the growth was -0.337% (active). Under `CCOC(=O)c1c(C(=O)c2cn(C)c3ccc(Br)cc23)c(-c2cn(C)c3ccc(Br)cc23)n(NC(=O)OC(C)(C)C)c1C` stands 100% [100 µM] (inactive); under `O=C1COCCN1c1ccc(Nc2nc(Cl)nc(N3CCOCC3)n2)cc1`, 90.5% (inactive). Under `COc1ccc(-c2nc(N3CCCC3=O)sc2Br)cc1OC` stands 101% (inactive); under `COc1ccc2c(c1)/C(=C/c1cc(OC)c(OC)c(OC)c1)C(=O)N2C`, 3.32% (active); under `F`, 28.1% [6.87 mM] (inactive). Consider `COc1ccccc1-[n+]1cc(-c2ccc(-c3ccccc3)cc2)n2c1CCCCC2`, for which the growth is -27.7% (active).

With `CN(C)c1ccc2cc(-c3nc4ccccc4s3)c(N)nc2c1`, the growth was 0.561% (active). Regarding `CCCCC(=O)Nc1c(C(=O)Nc2ccccc2)sc2nc3c(cc12)C(OC(=O)CCCC)CCC3` (stereo not given), the growth was 99.3% (inactive). As to `CN1C(=O)N(C)C2C1NN=c1s/c(=C\c3ccc(Br)cc3)c(=O)n12` (stereo not given), the growth is -13.8% (active).

With `COC1=CC(c2ccc[nH]2)=N/C1=C\c1[nH]c(C)c(C(=O)OC(C)C)c1C`, the growth is 2.29% (active). Under `N#CCCN1C/C(=C/c2ccccc2)C(=O)/C(=C/c2ccccc2)C1` stands 43.2% (inactive); under `Cc1ncc(C(=O)Nc2ccc(CN3CCN(C)CC3)c(C(F)(F)F)c2)cc1C#Cc1cnc(N)c2cnccc12`, 16.1% (inactive); under `CC(=O)Oc1cccc(OC(C)=O)c1OC(C)=O`, 103% (inactive). `Cc1cccc(C[C@H](NC(=O)Nc2ccc(Cl)cc2F)C(=O)N[C@@H]2C(=O)N3C[C@H](O)C[C@H]3C(=O)N3CCN(C)C[C@H]3C(=O)N[C@@H](C)C(=O)N3C[C@H](C)C[C@H]3C(=O)O[C@H]2C)c1`: the growth is 32.8% (inactive). Under `CCOC(=O)c1c(C)oc2ncnc(Nc3ccc(NC(=O)Nc4cccc(Cl)c4)cc3)c12` stands 88.4% (inactive); under `CCCCCCN(CCCCCC)CC(O)c1ccc2c3c(cccc13)CC2` (stereo not given), 64.6% (inactive). Then `O=C1c2cc(Cl)ccc2Oc2cc([N+](=O)[O-])ccc2N1c1ccc(F)cc1F`, with 76% (inactive). Consider `COc1cc(/C=C/c2cc(/C=C/c3ccc(O)c(OC)c3)n(C(=O)Nc3ccccc3Cl)n2)ccc1O`, for which the growth was -24.3% (active).

With `COc1ccc(S(=O)(=O)NCCNc2nccc(-c3c(-c4cccc([N+](=O)[O-])c4)nc4sccn34)n2)cc1`, the growth was 110% (inactive). `COC(=O)Nc1nc2ccc(C(=O)c3ccc(N(C)C4COC4)cc3)cc2[nH]1`: the growth was -28.8% (active). Then `COc1ccc2c(c1OC)C(=O)O[C@H]2[C@H]1c2c(cc3c(c2OC)OCO3)CCN1C`, with 31.9% (inactive).

For `C=CCNc1ccccc1`, the growth is 125% (inactive). Turning to `COc1ccc(Cn2cc3c(c2-c2ccc(OC)cc2)CCc2cnoc2-3)cc1`, the growth was -6.74% (active).

For the compound `O=C(CC1(O)C(=O)Nc2c(Cl)ccc(Cl)c21)c1ccc(Cl)cc1Cl` (stereo not given), the growth is 80.8% (inactive). Under `OCCOSCCO` stands 99.1% (inactive). With `CC1=NC(c2ccc(Cl)cc2)C2=C(N1)/C(=C/c1ccc(Cl)cc1)CCC2` (stereo not given), the growth is 85.8% (inactive). Then `COc1ccc2oc3c(ccc[n+]3C)c(=O)c2c1`, with 109% (inactive); and `COc1ccc(Oc2nc(Nc3ccc(N4CCOCC4)nc3)ncc2NC(=O)c2cc(OC)cc(OC)c2)cc1`, with 75% (inactive); and `O=C1/C(=C\c2ccc([N+](=O)[O-])cc2)CS(=O)(=O)C/C1=C/c1ccc([N+](=O)[O-])cc1`, with -38.4% (active).

`Fc1ccc(NCCS)cc1`: the growth is 100% (inactive). In the case of `CNc1nc2ncn(C)c2c(=O)[nH]1`, the growth is 91.5% (inactive). `COc1ccc(-c2cc(-c3cc(OC)c(OC)c(OC)c3)c(C#N)c(=O)n2CCCCC(=O)O)cc1`: the growth was 103% (inactive).

Consider `c1ccc(Cn2cc3c(c2)-c2oncc2CC3)cc1`, for which the growth is 11.5% (inactive). In the case of `O=C1/C=C/[C@@H](O)[C@@H]2C[C@@H](O)C[C@H]2/C=C/CCC[C@@H](O)CCO1`, the growth is 123% (inactive). Under `O=C(O)/C=C/C(=O)Nc1cccc(Cn2nnc3cc(Cl)c(Cl)cc32)c1` stands 112% (inactive); under `Cc1ccc(C(SCC(N)C(=O)O)(c2ccc(C)cc2)c2ccc(C)cc2)cc1` (stereo not given), -17% (active).
